Assay results: PubChem BioAssay
Several values for one entry are separate records, joined by “and”; a condition that tells them apart may be missing. Equal values may be shown once. Inconclusive results are not listed. For part of these data: Results with a measured potency or affinity are listed apart. Activity calls are given as the source filed them. Unless noted, no rule for the calls is given here.

Tests used:
[1] = molecular target: ATP-dependent translocase ABCB1 (Homo sapiens) (UniProt P08183); test: P-glycoprotein substrate transport blockade – cell-based (AID 377; in the data active = fluorescence slope change above about 50%); details: MDR1-expressing cells, fluorescent substrate accumulation slope; stronger effect = higher value; concentration not given here
[2] = blockers of polyQ-driven CASP3 activation – cell-based (AID 1583); details: polyglutamine-induced caspase-3 activation, cell assay; stronger effect = higher value;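 tested at 10 µM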
[3] = restoration of touch response, mutant HTT neurons – whole organism, C. elegans mechanosensory neurons, N-terminal huntingtin (AID 1599); details: C. elegans polyQ-huntingtin mechanosensory neurons, stronger effect = higher value
[4] = glutamate transport activators, MN-1 cells, MN-1 cell line (AID 1612); details: MN-1 motor neuron cells, stronger effect = higher value;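 also: tested at 1 µM final; 0% = mean of DMSO vehicle wells on each plate; positive means more glutamate uptake than control and negative means less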
[5] = GFP-Q80 aggregate reduction, neuronal-like cells, cell-based, NGF-treated PC12, GFPQ80 (AID 1614); details: PC12 NGF-treated GFP-polyQ80 inclusion reduction;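 also: lower means fewer inclusions and 0 means no inclusions at all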
[6] = 75Q-TubH aggregate inhibition, S. cerevisiae, yeast (AID 1616); details: S. cerevisiae 75Q-TubH polyglutamine aggregation suppression; stronger effect = higher value
[7] = compounds altering circadian rhythm period length – cell-based, LOPAC library, luminescence reporter (AID 2774); details: circadian reporter cells, at 7 µM, actives lie on both sides;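 also: values are relative to mean of DMSO wells on each plate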
[8] = system: Hepatitis C virus NS3 helicase; test: blockers of NS3h binding to ssDNA – biochemical, fluorescence polarization, LOPAC1280 library, primary screen (AID 687035; in the data active = inhibition above about 37%); details: Purified HCV NS3 helicase, Cy5-dT15 ssDNA binding fluorescence polarization; stronger effect = higher value; concentration not given here
[9] = compounds altering Cy5-DNA-NS3h complex signal – biochemical, LOPAC1280, artefact control for HCV NS3 helicase inhibitor project (AID 687037); details: Cy5-DNA-NS3h complex fluorescence interference counterscreen
[10] = system: Aerobactin synthetase IucA (Klebsiella pneumoniae, hypervirulent); test: biochemical IucA inhibition screen of LOPAC library by absorbance (AID 1346212); details: IucA enzyme assay, absorbance (OD) readout; stronger effect = lower value;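 tested at 8 µM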;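 also: 100% = no compound wells and 0% = no enzyme wells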
[11] = blockers of cellular phospholipid synthesis – cell-based, LOPAC library, screen 4, primary screen (AID 1347384); details: animal cells, phospholipid biosynthesis inhibition screen; at 10 µM
[12] = compounds altering viability of human ES cells (AID 493140); details: human embryonic stem cell survival screen; stronger effect = higher value;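 also: cells exposed to compounds for four days before counting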
[13] = modulation of C. elegans fzo-1 (AID 1259413);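 also: fzo-1 mutant C. elegans worms in liquid wells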; details: C. elegans fzo-1 modulator screen, mean read-out; stronger effect = higher value
[14] = system: F380Y; test: BK channel mutant inhibitors and activators – cell-based, U2OS BacMam, thallium flux, beta subunits, selectivity assay, profiling panel (AID 1259406;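 active = thallium flux through the channel raised or lowered by more than 3 SD from vehicle-only wells, actives on both sides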;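 also: initial slope of Thallos dye fluorescence rise after thallium is added; log ratio against the mean of 0.3% DMSO vehicle wells on the same plate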); details: U2OS BacMam BK variants, at 30 µM
[15] = system: F380Y/beta1; test: as above; details: U2OS BacMam BK variants, at 30 µM
[16] = system: F380Y/beta2Delta; test: as above; details: U2OS BacMam BK variants, at 30 µM
[17] = system: R275C; test: as above; details: U2OS BacMam BK variants, at 30 µM
[18] = system: R275C/beta1; test: as above; details: U2OS BacMam BK variants, at 30 µM
[19] = system: R275C/beta2Delta; test: as above; details: U2OS BacMam BK variants, at 30 µM
[20] = system: R275C/Slo1WT/beta2; test: as above; details: U2OS BacMam BK variants, at 30 µM

ATP-dependent translocase ABCB1 (Homo sapiens), sequence (P08183 whole entry, looked up): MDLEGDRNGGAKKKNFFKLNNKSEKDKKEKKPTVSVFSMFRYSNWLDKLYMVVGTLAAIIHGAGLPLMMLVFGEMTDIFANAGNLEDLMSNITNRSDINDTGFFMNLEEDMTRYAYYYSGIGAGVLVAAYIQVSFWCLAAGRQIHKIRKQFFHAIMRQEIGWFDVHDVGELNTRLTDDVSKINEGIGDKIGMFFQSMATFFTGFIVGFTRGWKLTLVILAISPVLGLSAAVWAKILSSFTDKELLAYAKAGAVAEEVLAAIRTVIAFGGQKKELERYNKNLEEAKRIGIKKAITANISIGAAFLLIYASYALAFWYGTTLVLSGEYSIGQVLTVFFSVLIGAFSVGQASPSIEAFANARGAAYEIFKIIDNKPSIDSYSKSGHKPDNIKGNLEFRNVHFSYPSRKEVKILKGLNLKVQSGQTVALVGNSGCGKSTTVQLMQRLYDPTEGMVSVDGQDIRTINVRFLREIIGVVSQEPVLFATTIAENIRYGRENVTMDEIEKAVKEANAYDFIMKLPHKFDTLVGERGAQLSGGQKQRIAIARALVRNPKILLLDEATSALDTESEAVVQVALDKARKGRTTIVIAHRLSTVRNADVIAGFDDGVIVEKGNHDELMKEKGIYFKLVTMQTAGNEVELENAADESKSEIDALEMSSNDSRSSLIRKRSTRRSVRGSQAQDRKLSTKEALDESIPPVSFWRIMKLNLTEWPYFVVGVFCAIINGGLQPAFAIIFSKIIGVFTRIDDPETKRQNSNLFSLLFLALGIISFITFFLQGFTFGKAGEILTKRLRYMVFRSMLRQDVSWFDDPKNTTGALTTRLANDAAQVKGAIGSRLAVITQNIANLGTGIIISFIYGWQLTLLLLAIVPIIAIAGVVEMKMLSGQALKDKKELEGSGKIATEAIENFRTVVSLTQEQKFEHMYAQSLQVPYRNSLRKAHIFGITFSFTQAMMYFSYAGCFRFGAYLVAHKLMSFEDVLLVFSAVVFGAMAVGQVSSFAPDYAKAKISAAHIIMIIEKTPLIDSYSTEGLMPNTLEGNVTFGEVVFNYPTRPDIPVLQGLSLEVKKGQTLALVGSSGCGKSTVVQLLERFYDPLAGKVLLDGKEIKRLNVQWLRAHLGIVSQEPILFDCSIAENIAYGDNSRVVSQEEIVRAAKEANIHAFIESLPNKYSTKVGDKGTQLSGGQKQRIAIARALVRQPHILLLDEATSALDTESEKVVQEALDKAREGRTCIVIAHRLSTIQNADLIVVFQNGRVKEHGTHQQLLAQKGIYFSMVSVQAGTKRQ

SMILES	fluorescence slope change [1]	inhibition [2] [%]	rescue above control [3]	glutamate uptake change [4] [%]	inclusion score [5]	aggregation suppression score [6]	period change [7]	inhibition [8]	fluorescence ratio (interference) [9]	remaining activity [10]	outcome [11]	survival [12]	mean signal [13]	log fold change Tl+ flux [14]	log fold change Tl+ flux [15]	log fold change Tl+ flux [16]	log fold change Tl+ flux [17]	log fold change Tl+ flux [18]	log fold change Tl+ flux [19]	log fold change Tl+ flux [20]
C=C(C)[C@H]1Cc2c(ccc3c2O[C@@H]2COc4cc(OC)c(OC)cc4[C@@H]2C3=O)O1	63.7% (active)	5.88	0	-44.7	2	0.895	-1.31 h (inactive)	-1% (inactive)	1 (inactive)	78.1% (inactive)	inactive	–	–	–	–	–	–	–	–	–
c1ccc2nc(N3CCNCC3)ccc2c1	25.1% (inactive)	-24.6	-5.3	-14.6	2	1.33	-0.04 h (inactive)	–	–	114% (inactive)	–	8.75 (inactive)	–	–	–	–	–	–	–	–
O=C(O)CCCc1ccc(N(CCCl)CCCl)cc1	–	25.6	-3.71	-0.49	–	0.0151	-0.09 h (inactive)	-3% (inactive)	1 (inactive)	115% (inactive)	–	4.5 (inactive)	236 (inactive)	-0.0169 (inactive)	0.0024 (inactive)	0.0059 (inactive)	-0.0229 (inactive)	-0.022 (inactive)	0.041 (inactive)	0.0346 (inactive)
O=C(CCCN1CCC2(CC1)C(=O)NCN2c1ccccc1)c1ccc(F)cc1	202% (active)	-14.9	4.9	-22.8	2	1.1	0.035 h (inactive)	–	1 (inactive)	121% (inactive)	inactive	7.92 (inactive)	–	–	–	–	–	–	–	–
CC(C)N(CCC(C(N)=O)(c1ccccc1)c1ccccn1)C(C)C (stereo unspecified)	52.1% (active)	-16.9	-8.3	24.3	2	1.38	0.265 hour (inactive) and -0.11 hour (inactive)	0% (inactive) and -1% (inactive)	1 (inactive)	98.9% (inactive) and 93.2% (inactive)	inactive	11.6 (inactive)	254 (inactive)	-0.0248 (inactive)	0.0372 (inactive)	0.00612 (inactive)	0.00817 (inactive)	-0.022 (inactive)	-0.0143 (inactive)	0.00641 (inactive)
CN(C)[C@@H]1C(=O)C(C(N)=O)=C(O)[C@@]2(O)C(=O)C3=C(O)c4c(O)cccc4[C@@](C)(O)[C@H]3C[C@@H]12	76.3% (active)	61.6	-1.89	10.7	0	0.769	–	–	–	–	–	22.6 (inactive)	244 (inactive)	–	–	–	–	–	–	–
O=c1[nH]oc2c1CCNC2	–	9.73	-2.56	5.07	2	1.43	0.075 h (inactive)	-5% (inactive)	1 (inactive)	100% (inactive)	inactive	19.5 (inactive)	–	–	–	–	–	–	–	–
COc1ccc(OC)c(C(O)C(C)N)c1 (stereo unspecified)	–	–	–	–	–	–	0.08 h (inactive)	-2% (inactive)	1 (inactive)	112% (inactive)	inactive	3.58 (inactive)	–	–	–	–	–	–	–	–
CC(CCc1ccccc1)NC(C)C(O)c1ccc(O)cc1 (stereo unspecified)	–	5.61	1.38	-2.97	2	1.46	0.06 h (inactive)	-5% (inactive)	0.9 (inactive)	104% (inactive)	inactive	–	–	–	–	–	–	–	–	–
Cc1ncc(CNC(=O)N(CCCl)N=O)c(N)n1	–	–	–	–	–	–	-0.065 h (inactive)	2% (inactive)	1 (inactive)	113% (inactive)	inactive	–	–	–	–	–	–	–	–	–
Clc1ccc(CO/N=C(\Cn2ccnc2)c2ccc(Cl)cc2Cl)c(Cl)c1	–	–	–	–	–	–	–	–	–	–	–	–	187 (inactive)	–	–	–	–	–	–	–
O=P1(N(CCCl)CCCl)NCCCO1 (stereo unspecified)	–	-14.8	-5.6	-7.13	2	1.14	0.185 h (inactive)	-3% (inactive)	1 (inactive)	112% (inactive)	inactive	–	262 (inactive)	-0.0772 (inactive)	-0.00569 (inactive)	-0.037 (inactive)	-0.0233 (inactive)	0.00892 (inactive)	-0.0421 (inactive)	0.011 (inactive)
Clc1ccc(COC(Cn2ccnc2)c2ccc(Cl)cc2Cl)cc1 (stereo unspecified)	66.2% (active)	55.1	–	16.9	–	0.0462	–	–	–	–	–	50.1 (inactive)	173 (inactive)	-0.0888 (inactive)	-0.0732 (inactive)	-0.182 (active)	-0.00134 (inactive)	0.0779 (inactive)	0.0329 (inactive)	-0.0527 (inactive)
CC(NC(C)(C)C)C(=O)c1cccc(Cl)c1 (stereo unspecified)	106% (active)	–	–	–	–	–	0.18 h (inactive)	-1% (inactive)	1 (inactive)	118% (inactive)	inactive	16.8 (inactive)	264 (inactive)	0.0198 (inactive) and -0.0218 (inactive)	-0.0211 (inactive) and 0.0228 (inactive)	-0.0525 (inactive) and 0.0137 (inactive)	-0.059 (inactive) and 0.00561 (inactive)	-0.0389 (inactive) and 0.036 (inactive)	-0.014 (inactive) and 0.0171 (inactive)	-0.0516 (inactive) and 0.0164 (inactive)
CN1C(=O)CCS(=O)(=O)C1c1ccc(Cl)cc1 (stereo unspecified)	29.1% (inactive)	11.3	10	3.58	2	1.17	0.08 h (inactive)	0% (inactive)	1 (inactive)	93.8% (inactive)	inactive	8 (inactive)	–	–	–	–	–	–	–	–
C[C@@H]1C[C@@H]([C@H](O)CC2CC(=O)NC(=O)C2)C(=O)[C@@H](C)C1	14.9% (inactive)	22.7	-0.63	-43.8	–	0.0281	–	–	–	–	–	0.417 (inactive)	–	–	–	–	–	–	–	–
CCC1(C2=NCCN2)Cc2ccccc2O1 (stereo unspecified)	–	–	–	–	–	–	0.07 h (inactive)	-1% (inactive)	1 (inactive)	82.2% (inactive)	inactive	–	–	–	–	–	–	–	–	–
NCCc1ccc(O)cc1	–	-15.4	-11.7	-2.56	2	1.19	0.035 h (inactive)	-3% (inactive)	1 (inactive)	98.4% (inactive)	inactive	–	–	–	–	–	–	–	–	–
CCCC(C)(COC(N)=O)COC(=O)NC(C)C (stereo unspecified)	52.8% (active)	17.5	0.33	3.53	2	1.4	0.065 h (inactive)	-1% (inactive)	1 (inactive)	106% (inactive)	–	11.2 (inactive)	258 (inactive)	0.0133 (inactive)	0.0587 (inactive)	-0.0375 (inactive)	0.0157 (inactive)	0.044 (inactive)	0.0245 (inactive)	0.0148 (inactive)
CN(C)[C@@H]1C(=O)C(C(N)=O)=C(O)[C@@]2(O)C(=O)C3=C(O)c4c(O)cccc4[C@@](C)(O)[C@H]3[C@H](O)[C@@H]12	60.8% (active)	-0.04	-1.64	-6.56	1	0.502	–	–	–	–	–	14.3 (inactive)	260 (inactive)	0.018 (inactive)	0.0522 (inactive)	-0.0529 (inactive)	-0.057 (inactive)	0.0468 (inactive)	-0.0649 (inactive)	-0.0058 (inactive)
CC(Cc1ccc(O)cc1)NCC(O)c1cc(O)cc(O)c1 (stereo unspecified)	108% (active)	7.8	3.16	0.39	2	1.23	0.005 h (inactive)	-3% (inactive)	1 (inactive)	91.6% (inactive)	inactive	36.6 (inactive)	–	–	–	–	–	–	–	–
O=C(O)c1nn(Cc2ccc(Cl)cc2Cl)c2ccccc12	–	–	–	–	–	–	-0.065 h (inactive)	-4% (inactive)	1 (inactive)	110% (inactive)	inactive	–	–	–	–	–	–	–	–	–
CC(C)(C)NCC(O)c1ccccc1Cl (stereo unspecified)	–	4.55	-6.12	2.34	2	1.28	-0.125 h (inactive)	-4% (inactive)	1 (inactive)	113% (inactive)	inactive	–	–	–	–	–	–	–	–	–
N[C@@H](Cc1ccc(N(CCCl)CCCl)cc1)C(=O)O	94.7% (active)	9.42	-0.78	15.9	–	1.07	–	–	–	104% (inactive)	–	–	–	–	–	–	–	–	–	–
CCC1(c2ccc(N)cc2)CCC(=O)NC1=O (stereo unspecified)	–	22.4	12.8	15.1	2	1.06	0.015 h (inactive)	-3% (inactive)	1 (inactive)	–	inactive	19.8 (inactive)	262 (inactive)	0.023 (inactive)	-0.0309 (inactive)	-0.00163 (inactive)	0.0191 (inactive)	-0.00575 (inactive)	-0.0116 (inactive)	0.0134 (inactive)
COc1ccc(C(CN(C)C)C2(O)CCCCC2)cc1 (stereo unspecified)	–	–	–	–	–	–	–	-1% (inactive)	1.1 (inactive)	–	inactive	–	261 (inactive)	0.00861 (inactive)	-0.0404 (inactive)	-0.0103 (inactive)	-0.109 (inactive)	0.0103 (inactive)	-0.0272 (inactive)	0.0327 (inactive)
COC(=O)C1=CCCN(C)C1	–	15.1	4.32	13.8	2	1.35	-0.175 h (inactive)	0% (inactive)	1 (inactive)	111% (inactive)	inactive	7.67 (inactive)	–	–	–	–	–	–	–	–
O=c1[nH]c2ccccc2n1C1CCN(CCCC(c2ccc(F)cc2)c2ccc(F)cc2)CC1	147% (active)	13.8	6.31	15.9	–	1.1	0.045 h (inactive)	-3% (inactive)	1 (inactive)	122% (inactive)	inactive	4.67 (inactive)	–	–	–	–	–	–	–	–
